The text below walks through data of PubChem BioAssay (Tox21).

The nature of test [1]: qHTS assay to identify small molecule antagonists of the androgen receptor (AR) signaling pathway using the MDA cell line in the presence of 0.5 nM R1881 - cell viability counter screen (AID 1259242). Note: nearly all actives have a fitted effect of over 45% in size. Note: potency is the fitted concentration of half-maximal effect. The gist of the method: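 Live-cell protease fluorescence, CellTiter-Fluor, 30 min at 37C. Cells: MDA-kb2, 3,000/well, preincubated 5 hr. Compounds plus 0.5 nM R1881 final, 16 hr, 37C, 0% CO2.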
A general note: In qHTS, concentration-response curves come from the screen itself.

The nature of test [2]: qHTS assay to identify small molecule phospholipidosis (PLD) inducers (AID 1259344; active = well fitted curve in the direction sought with a large enough effect; an effect the other way counts as inactive or inconclusive; note: potency is the fitted concentration of half-maximal effect). The gist of the method:
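Accumulated phospholipid, stained red by LipidTOX during 24 h compound treatment of HepG2 cells at 37 C, is quantified from images as pit number and intensity, normalised per cell using Hoechst-stained nuclei.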

A short description of test [3]: qHTS assay to identify small molecule HDAC inhibitors (AID 1259364).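 Note: wild-type HCT-116 cells with endogenous class I/II HDAC activity; top concentration of the series differs between compounds; nearly all actives have a fitted effect of over 45% in size.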 In short, it runs like this: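 HCT-116 (wild type), 1,500 cells/well, overnight; compound 2 hr 37C 5% CO2; HDAC-Glo I/II reagent 30 min RT; luminescence readout.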
Test [4] is described as follows: qHTS assay to identify small molecule HDAC inhibitors - cell viability counter screen (AID 1259365). Note: series mostly up to about 92 µM; nearly all actives have a fitted effect of over 50% in size. In short, it runs like this:
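Wild-type HCT-116 cells, 1,500/well, cultured overnight, then compound-treated 2 h at 37 C. Viability measured as ATP luminescence with CellTiter-Glo after 30 min at room temperature.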

A short description of test [5]: qHTS assay to identify small molecule agonists of the sonic hedgehog signaling (Shh) pathway - cell viability counter screen (AID 1259366). Note: nearly all actives have a fitted effect of over 50% in size. In short, it runs like this: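 NIH/3T3-derived Gli1-Luc reporter cells, 2,000 per well, received compound after 4 h and were treated about 23 h at 37C. Viability measured in the same wells by CellTiter-Fluor fluorescence after 1 h.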

The nature of test [6]: qHTS assay to identify small molecule antagonists of the sonic hedgehog signaling (Shh) pathway - cell viability counter screen (AID 1259367). Note: nearly all actives have a fitted effect of over 55% in size. The gist of the method:
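CellTiter-Fluor signal in conditioned medium-stimulated 3T3 Gli1-Luc cells, 23 hr compound exposure, 37C.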

Test [7] can be described thus: qHTS assay to identify small molecule agonists of the sonic hedgehog signaling (Shh) pathway (AID 1259368; calls by dose curve;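 note: NIH/3T3-derived 3T3Gli1-Luc cells carrying a stable Gli1-driven firefly luciferase reporter; series mostly up to about 92 µM; nearly all actives have a fitted effect of over 15% in size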). In short, it runs like this:
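Read-out: firefly luciferase luminescence from a Gli1 response element reporter stably integrated in NIH/3T3-derived 3T3Gli1-Luc cells, measured 30 min at room temperature after reagent addition. Compound exposure lasted 24 hr at 37 C, 5% CO2.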

A short description of test [8]: qHTS assay to identify small molecule antagonists of the sonic hedgehog signaling (Shh) pathway (AID 1259369; calls by dose curve; note: nearly all actives have a fitted effect of over 45% in size; note: potency is the fitted concentration of half-maximal effect). The gist of the method: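 Luminescence readout: firefly Luc under Gli1 response element in 3T3Gli1-Luc cells (NIH/3T3 clone). Antagonist mode, stimulation by conditioned medium; compound exposure 24hr at 37 C, 5% CO2.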
Test [9] is described as follows: qHTS assay to identify small molecule agonists of the androgen receptor (AR) signaling pathway in the presence of an antagonist - cell viability counter screen (AID 1259379). Note: nearly all actives have a fitted effect of over 25% in size. Note: potency is the fitted concentration of half-maximal effect. The gist of the method: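 Viability counter screen: CellTiter-Fluor fluorescence, measured in the same wells as the luciferase read-out. MDA-kb2 cells, 3,000/well, with nilutamide at 3.0uM final and compounds at 15 concentrations, 16 hr at 37C, 0% CO2.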

The nature of test [10]: qHTS assay to identify small molecule agonists of the estrogen receptor beta (ER-beta) signaling pathway - cell viability counter screen (AID 1259380). Note: nearly all actives have a fitted effect of over 30% in size. Note: potency is the fitted concentration of half-maximal effect. The gist of the method: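 Luminescence read-out (CellTiter-Glo, 30 min, room temp) taken in the same wells as the beta-lactamase reporter assay; ER-beta-UAS-bla HEK293T cells exposed to DMSO-dissolved compounds for 16 hr at 37C in 2% charcoal-stripped FBS medium.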

The nature of test [11]: qHTS assay to identify small molecule antagonists of the estrogen receptor beta (ER-beta) signaling pathway - cell viability counter screen (AID 1259382). Note: nearly all actives have a fitted effect of over 55% in size. Note: potency is the fitted concentration of half-maximal effect. In short, it runs like this: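 Luminescent ATP read-out (CellTiter-Glo, 30 min, RT) taken in the same wells as the bla reporter assay. HEK293T ER-beta-UAS-bla cells in 2% charcoal-stripped FBS were exposed to compounds with 1nM E2 for 16 hr at 37C.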

The nature of test [12]: qHTS assay to identify small molecule agonists or antagonists of the thyroid stimulating hormone receptor (TSHR) signaling pathway - wild type cell line counter screen (AID 1259384; calls by dose curve). The gist of the method:
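Counter screen in untransfected Hek293: compounds (15-point titration, triplicate) plus phosphodiesterase inhibitor Ro20-1724 added after 18 h plating; 30 min RT. Intracellular cAMP via competitive d2/cryptate immunoassay, 1 h incubation.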

In test [13] the target is Thyrotropin receptor (Homo sapiens) (UniProt P16473). Kind of test: qHTS assay to identify small molecule antagonists of the thyroid stimulating hormone receptor (TSHR) signaling pathway (AID 1259385; calls by dose curve; note: nearly all actives have a fitted effect of over 20% in size; note: potency is the fitted concentration of half-maximal effect). The gist of the method:
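Antagonist mode: compound-treated TSHR-expressing HEK293 cells were stimulated with 1.5 ng/mL TSH (final) in presence of Ro20-1724 for 30 min at RT. HTRF cAMP detection after 1 h; each compound tested at 15 concentrations, triplicate.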

Test [14] in a line: qHTS assay to identify small molecule agonists of the estrogen receptor alpha (ER-alpha) signaling pathway in the presence of an antagonist - cell viability counter screen (AID 1259386). Note: nearly all actives have a fitted effect of over 30% in size. Note: potency is the fitted concentration of half-maximal effect. The gist of the method: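 Read-out: CellTiter-Fluor fluorescence after 1hr reagent incubation, measured in the same wells as the luciferase readout. VM7Luc4E2 cells were exposed to 15 compound concentrations with 10.0nM ICI-182,780 for 22hr at 37C.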

In test [15] the target is Estrogen receptor beta (Homo sapiens) (UniProt Q92731). The test is described as follows: qHTS assay to identify small molecule agonists of the estrogen receptor beta (ER-beta) signaling pathway (AID 1259377; active = well fitted activation curve with a large enough effect in the signal ratio in the repeat runs, not every such curve was filed as active; the % refers to the signal ratio). The gist of the method: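 ER-beta-UAS-bla HEK293T cells in medium with 2% charcoal-stripped FBS were exposed to compounds for 16 h at 37C. Beta-lactamase reporter activity was read as fluorescence after 2 h with LiveBLAzer B/G FRET substrate at room temperature.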

Test [16] shares this target. The test is described as follows: qHTS assay to identify small molecule antagonists of the estrogen receptor beta (ER-beta) signaling pathway (AID 1259378; active = well fitted inhibition curve with a large enough effect in the signal ratio in the repeat runs, not every such curve was filed as active; the % refers to the signal ratio). The gist of the method: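 Antagonist mode: compounds added to beta-lactamase reporter HEK293T ER-beta-UAS cells stimulated with E2 (1nM final), 16 hr at 37C. LiveBLAzer B/G FRET substrate, 2 hours room temperature, fluorescence read-out.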

Test [17] deals with Estrogen receptor (Homo sapiens) (UniProt P03372). Kind of test: qHTS assay to identify small molecule antagonists of the estrogen receptor alpha (ER-alpha) signaling pathway using the BG1 cell line in the presence of 0.1 nM 17-beta-estradiol (AID 1259244). Note: nearly all actives have a fitted effect of over 50% in size. The gist of the method: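 Luminescence after ONE-Glo (30 min, room temperature) measured ERE-luciferase activity in VM7Luc4E2 cells treated 22 h with compound and 0.1 nM final 17beta-estradiol as stimulator.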

Test [18] shares this target. The test is described as follows: qHTS assay to identify small molecule agonists of the estrogen receptor alpha (ER-alpha) signaling pathway in the presence of an antagonist (AID 1259383; calls by dose curve; note: top concentration of the series differs between compounds; nearly all actives have a fitted effect of over 15% in size). The gist of the method:
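Luciferase luminescence (ONE-Glo, 30min at room temperature) measured in VM7Luc4E2 cells after 22hr compound exposure at 15 concentrations, with 10.0nM ICI-182,780 final present; cells express endogenous ER-alpha and carry four EREs upstream of luciferase.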

Several values for one entry are separate records, joined by “and”; a condition that tells them apart may be missing. Identical values can stand only once. Records with an inconclusive call do not appear. A structure can be active in one record and inactive in another. Activity calls are given as the source filed them. Unless noted, calls come from the whole dose curve; as a rule, active = well fitted curve in the direction sought with a large enough effect in the repeat runs; inconclusive = weak or mixed curves; inactive = no such curve, though single readings can be large; an effect the other way counts as inactive or inconclusive.
% is set by controls: 0 for no effect and ±100 for the full control effect.

Sequence of Estrogen receptor (Homo sapiens) (P03372 whole entry, looked up): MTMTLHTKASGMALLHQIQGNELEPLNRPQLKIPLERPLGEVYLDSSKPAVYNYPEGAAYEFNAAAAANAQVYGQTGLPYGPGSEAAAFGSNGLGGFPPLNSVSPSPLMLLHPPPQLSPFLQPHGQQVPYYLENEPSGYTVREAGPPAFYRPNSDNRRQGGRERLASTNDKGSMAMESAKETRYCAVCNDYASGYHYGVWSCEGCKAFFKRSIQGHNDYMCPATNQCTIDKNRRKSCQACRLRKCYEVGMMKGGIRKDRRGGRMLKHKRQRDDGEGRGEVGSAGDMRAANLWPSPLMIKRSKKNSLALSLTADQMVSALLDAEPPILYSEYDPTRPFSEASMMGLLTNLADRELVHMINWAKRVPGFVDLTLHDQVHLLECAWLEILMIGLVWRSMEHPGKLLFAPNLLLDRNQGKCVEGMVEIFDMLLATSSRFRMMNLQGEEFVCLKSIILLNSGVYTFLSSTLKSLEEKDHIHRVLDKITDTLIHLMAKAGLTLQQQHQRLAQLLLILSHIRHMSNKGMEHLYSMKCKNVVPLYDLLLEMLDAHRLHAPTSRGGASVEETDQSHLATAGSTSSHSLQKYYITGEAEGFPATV
Sequence of Thyrotropin receptor (Homo sapiens) (P16473 whole entry, looked up): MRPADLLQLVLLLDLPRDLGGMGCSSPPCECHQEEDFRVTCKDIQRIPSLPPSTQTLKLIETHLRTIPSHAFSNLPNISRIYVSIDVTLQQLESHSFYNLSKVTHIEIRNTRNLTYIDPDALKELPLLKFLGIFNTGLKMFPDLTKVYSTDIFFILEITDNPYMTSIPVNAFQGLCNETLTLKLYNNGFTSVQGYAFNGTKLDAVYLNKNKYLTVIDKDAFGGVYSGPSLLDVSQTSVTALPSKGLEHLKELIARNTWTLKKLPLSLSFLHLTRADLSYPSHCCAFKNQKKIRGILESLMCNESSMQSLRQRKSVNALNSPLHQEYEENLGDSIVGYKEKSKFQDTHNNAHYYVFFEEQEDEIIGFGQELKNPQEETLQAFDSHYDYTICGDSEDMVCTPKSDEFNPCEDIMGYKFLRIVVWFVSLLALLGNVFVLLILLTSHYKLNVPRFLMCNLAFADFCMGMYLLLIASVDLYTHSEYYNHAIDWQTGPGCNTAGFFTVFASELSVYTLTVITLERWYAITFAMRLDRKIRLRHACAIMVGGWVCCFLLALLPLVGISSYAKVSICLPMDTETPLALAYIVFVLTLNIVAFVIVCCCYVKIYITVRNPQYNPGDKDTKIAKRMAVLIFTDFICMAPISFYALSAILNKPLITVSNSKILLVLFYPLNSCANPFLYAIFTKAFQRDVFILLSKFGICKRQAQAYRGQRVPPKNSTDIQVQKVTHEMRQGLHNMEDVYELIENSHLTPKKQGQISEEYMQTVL
Sequence of Estrogen receptor beta (Homo sapiens) (Q92731 whole entry, looked up): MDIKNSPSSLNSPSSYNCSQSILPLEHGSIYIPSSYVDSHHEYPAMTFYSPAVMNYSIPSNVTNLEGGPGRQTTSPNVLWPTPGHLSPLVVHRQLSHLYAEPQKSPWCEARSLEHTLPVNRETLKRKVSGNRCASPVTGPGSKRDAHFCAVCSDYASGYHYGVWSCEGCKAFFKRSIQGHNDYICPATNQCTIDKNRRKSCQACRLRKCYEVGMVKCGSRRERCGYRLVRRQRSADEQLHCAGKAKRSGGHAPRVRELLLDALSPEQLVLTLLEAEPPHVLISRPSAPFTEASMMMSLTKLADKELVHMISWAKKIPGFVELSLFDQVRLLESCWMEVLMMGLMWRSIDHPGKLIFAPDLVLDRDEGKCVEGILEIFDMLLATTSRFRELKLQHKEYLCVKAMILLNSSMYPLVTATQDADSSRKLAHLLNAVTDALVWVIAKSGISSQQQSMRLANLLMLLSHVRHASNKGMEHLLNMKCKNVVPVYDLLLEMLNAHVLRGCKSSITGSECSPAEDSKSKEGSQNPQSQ

As for `O=C1O[C@H]([C@@H](O)CO)C(O)=C1O`, the Potency result in test [1], in [2], in [3], in test [4], in test [5] and in test [6] was “inactive” each time. Besides, the Potency entry in test [8], in test [9], in test [10], in [11], in test [12] and in test [13] was “inactive” each time. Besides, the Potency result in test [14] is “inactive”. Further, in [7], the outcome was inactive.
For the molecule `Nc1ccc(S(N)(=O)=O)cc1`, the Potency result in [1], in test [2], in test [3], in test [4], in test [5] and in [6] was “inactive” throughout. Moreover, the Potency result in test [8], in test [15], in test [16], in test [9], in test [10] and in test [11] was “inactive” each time. For the same molecule, the Potency result in [12], in test [13] and in test [14] was “inactive” each time. For the same molecule, the outcome in [7] was inactive.
In the case of `O=C(O)c1ccccc1`, the Potency result in [1], in test [17], in test [3], in test [5], in test [6] and in [8] was “inactive” throughout. Also, the Potency result in test [9], in [10], in test [11], in test [18], in test [12] and in [13] was “inactive” throughout. The Potency result in test [14] is “inactive”. Moreover, the result in test [7] was inactive.
Turning to `CN(C)CCOC(C)(c1ccccc1)c1ccccn1` (stereo unspecified), the Potency entry in test [1], in test [2], in test [3], in [4], in test [5] and in test [6] was “inactive” each time. The Potency result in [8], in test [15], in test [16], in [9], in test [10] and in [11] was “inactive” each time. Besides, the Potency result in test [12], in test [13] and in test [14] was “inactive” throughout. Besides, the result in test [7] was inactive.
Consider `CC/C(=C(\c1ccccc1)c1ccc(OCCN(C)C)cc1)c1ccccc1`, for which the Potency is 61.1 µM (active) [middle of 4 runs] in [1]; 11.2 µM (active) in [2]; 23.7 µM (active) [middle of 4 runs] in test [8]; 69 µM (active) and 48.9 µM (active) and 48.6 µM (active) in [9]; 24.5 µM (active) [middle of 5 runs] in test [10]; 27.3 µM (active) and 21.9 µM (active) and 29.8 µM (active) in test [11]. In addition, the Potency is 61.5 µM (active) and 21.1 µM (active) in [13]; “inactive and 61.6 µM (active)” in [14]. Moreover, the Potency entry in test [3] and in [12] was “inactive” throughout. In addition, the outcome in [7] was inactive.
Regarding `CCCCC(CC)C(=O)O` (stereo unspecified), the Potency result in test [1], in [3], in [5], in test [6], in test [8] and in [9] was “inactive” each time. The Potency entry in test [10], in test [11], in [12], in test [13] and in test [14] was “inactive” each time. The outcome in [7] was inactive.
As for `CC(O)(P(=O)(O)O)P(=O)(O)O`, the Potency entry in [1], in test [2], in test [3], in [5], in [6] and in test [8] was “inactive” throughout. The Potency entry in [9], in [10], in test [11], in test [12], in [13] and in test [14] was “inactive” in each case. Besides, the call in [7] was inactive.
